# NADH enzymes – blocks coupling enzymes of NAD/NADH assays | 0.02% of 65,000 active | coupled PK/LDH NADH assays, four targets | IC50, µM (highest dose often 10 µM), without a hit: top-dose inhibition | AID 774;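 active = single-dose screening hits from any of four coupled enzyme assays that gave an IC50 when retested across doses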;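 note: the DPM-DC format reads NADH fluorescence rather than 340 nm absorbance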
# DPM-DC inhibit – inhibitors of Streptococcus pneumoniae diphosphomevalonate decarboxylase | purified DPM-DC, PK/LDH coupled NADH fluorescence | calls only at 10 µM | 0.49% of 65,000 active;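 active = the 320 compounds with the highest percent inhibition in the single-dose primary screen, excluding strongly autofluorescent ones, cut at about 32% in these data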;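 note: kinetic rate of NADH fluorescence loss reporting ADP formed by the decarboxylase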
# A340 absorber – compound absorbs light at 340 nm | 65,000 tested, under 10 active | compound absorbance at 340 nm, fold over control | fold change at 10 µM;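 active = at 10 µM dose, initial 340 nm absorbance at least 2 fold that of control wells; inactive = change under 2 fold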;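 note: initial absorbance extrapolated from kinetic A340 decline of NADH oxidation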
# Autofluor 339 – intrinsic fluorescence of library compounds, ex339/em460 – biochemical, MLSMR library, data from DPM-DC assay, artefact control, profiling panel. compound autofluorescence, ex339/em460 nm, NADH buffer; stronger effect = higher value; 1 = no-compound wells, NADH background. fluorescence fold increase at 10 µM. 5.5% of 65,000 active. AID 709;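 active = at 10 µM, mean starting fluorescence two-fold or more over control wells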;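 note: signal is the first read of a kinetic run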
# Spn PMK inh – blocks S. pneumoniae phosphomevalonate kinase; purified PMK, PK/LDH-coupled NADH absorbance 340 nm; inhibition, % at 10 µM; 0.49% of 65,000 active; AID 539;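 active = top-ranked compounds by inhibition in the single 10 µM screen, taking a fixed number of the strongest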;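 note: 0% = full reaction with DMSO carrier and 100% = background rate without enzyme reaction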
# Spn MK inh – blocks S. pneumoniae mevalonate kinase; purified MK, PK/LDH-coupled NADH absorbance 340 nm; inhibition, % at 10 µM; 0.48% of 65,000 active; AID 555;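 active = ranked among the strongest by inhibition in the single 10 µM screen, a fixed top-ranked set picked for dose follow-up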
# * marks the source's active call; other numbers are inactive results; i = inactive; . = not tested or not shown; + = active, no number. This is a sample that favours compounds with a hit; in the whole collection about 6.5% have one here.
SMILES,NADH enzymes,DPM-DC inhibit,A340 absorber,Autofluor 339,Spn PMK inh,Spn MK inh
CCCCC(CC)Cn1c2nc3ccccc3nc2c2c(=N)oc(C)nc21 (stereo not given),8%,.,1.1,2.4*,0,25
CCN(CC)Cc1c(O)ccc2c(C)c(CC(=O)OC)c(=O)oc12,6%,.,1.2,2.4*,5,6
Cc1ccc(-c2csc3n[nH]c(=S)n23)cc1,31%,i,1,1,2,88*
CC(=O)Nc1ccc2c(c1)C(=O)N(C1CCCCC1)C2=O,8%,.,1,3.8*,9,7
O=S(=O)(NC1CC1)c1ccc(S(=O)(=O)N2CCCC3(CCCCC3)C2)cc1,0%,i,1.1,1.1,0,0
O=C(CSc1nnc2ccccn12)NC(=O)NC1CCCCC1,8%,i,1,1.1,19,5
COc1ccccc1-c1c(C)nn2c(NCCN3CCCC3)cc(C)nc12,2%,i,1.1,1.1,5,1
CCOC(=O)C1CCN(S(=O)(=O)c2c(C)n(C)c(=O)n(C)c2=O)CC1,2%,i,1,1.1,1,4
CCOC(=O)c1sc2nc(NC(=O)C3CCCCC3)sc2c1C,4%,i,1,1.3,3,2
Cc1cc(=O)oc2cc(OCC(=O)NCCCN3CCOCC3)ccc12,8%,i,1.1,1.8,5,7
Cc1oc2c(C)c3oc(=O)c4c(c3cc2c1C)CCC4,4%,i,1.1,1.7,6,5
COc1ccc2c(c1)-c1ccccc1S(=O)(=O)N2C(C)=O,15%,+,1,3.6*,7,0
N#Cc1c(N)n(C2CCCCC2)c2nc3ccccc3nc12,8%,.,1,3.9*,2,13
Brc1ccc(-c2cn3cccnc3n2)cc1,3%,.,1,3.4*,14,3
O=C(Cc1nc2ccccc2[nH]1)NCc1ccco1,3%,i,1,1.1,10,0
Cc1c(OCC(=O)OC(C)(C)C)ccc2c3c(c(=O)oc12)CCC3,1%,i,1.1,1.9,0,4
CCCN(CCC)CCCNC(=O)c1cn(CCOC)c(=O)c2c1c1ccccc1n2C,15%,i,1.1,3.5*,14,8
FC(F)(F)c1cc(-c2ccco2)nc(-n2cnc3ccccc32)n1,11%,i,1.1,2.7*,16,8
Cc1cc(C)n2nc3ccccc3c2n1,4%,i,1.1,2,10,2
COC(=O)CC1C(=O)NCCN1C(=O)Nc1ccccc1 (stereo not given),8%,i,1,1,24,0
CCOC(=O)c1nc(N)c(C(=O)OCC)[nH]1,3%,.,1.1,2.3*,0,6
Cc1cc(OCC(=O)C(C)(C)C)c2c(C)c(C)c(=O)oc2c1,8%,.,1.1,2.1*,12,4
N=c1c(S(=O)(=O)c2ccccc2)cc2c(=O)n3ccccc3nc2n1CCN1CCOCC1,8%,.,1.1,3.7*,3,13
CC(=O)Nc1ccc(S(=O)(=O)N2CCN(c3cc(C)nc4ccccc34)CC2)cc1,3%,i,1,1,18,5
Cc1csc2nc(=O)c3ccccc3n12,11%,.,1,3.7*,11,10
SMILES,NADH enzymes,DPM-DC inhibit,A340 absorber,Autofluor 339,Spn PMK inh,Spn MK inh
CCC(=O)Nc1cc2c(cc1C(C)=O)OCCO2,8%,i,1.1,1.5,0,16
CCCc1cc(=O)oc2c(CN3CCCC3)c(O)ccc12,3%,.,1.1,2.3*,0,6
CN1CCN(c2c3c(c(C#N)c4nc5ccccc5n24)CCCC3)CC1,2%,i,1.1,1.1,6,0
CCCCOc1ncnc2c1[nH]c1ccc(F)cc12,4%,i,1.1,2.7*,12,0
O=C(CSc1ncnc2c1cnn2-c1ccccc1)Nc1ccc2c(c1)OCO2,15%,+,1.1,1.7,2,12
C=CCSc1nnc(-c2ccccc2NC(=O)CC)c(=O)[nH]1,3%,i,1.1,1.1,1,9
CS(=O)(=O)N1CCCC(C(=O)NCc2ccc(F)cc2)C1 (stereo not given),7%,i,0.97,1,21,1
CCN(CC)CCCNc1oc(-c2cccc(Cl)c2)nc1C#N,5%,.,1,3*,16,15
COc1ccc(NC(=O)c2cc3cc(OC)ccc3oc2=N)cc1,0%,i,1,1.1,0,0
c1ccc2c3c(cc(N4CCOCC4)c2c1)OC1(N2CCOCC2)CCCCC1O3 (stereo not given),10%,.,1,3.9*,7,12
Nc1c2c(nc3ccccc13)N(c1ccccc1)CC2,21%,.,1.1,2.3*,0,42*
C=CCn1c(SCc2cc(=O)n3ccsc3n2)nc2sc(C)c(C)c2c1=O,6%,i,1.1,1,15,2
O=C(Oc1ccc2c3c(c(=O)oc2c1)CCCC3)c1ccco1,4%,.,1,2.2*,0,7
CCOc1ccccc1-n1c(SCC(=O)Nc2ccc(CC)cc2)nc2n[nH]c(C)c2c1=N,13%,.,1.1,4.9*,25*,0
Cc1cnc(-c2nnc(N(C)C(=O)C3CCCO3)s2)cn1 (stereo not given),20%,i,1,2.3*,16,21
Cc1cc(=O)oc2c(CN3CCCCC3)c(O)c(Cl)cc12,6%,.,1.1,2.4*,0,12
CCCC(=O)Nc1nn(CCC)c2nc3ccccc3cc12,1%,i,1,1.3,2,0
CC(=O)NC1N=C(C)N(c2ccccc2)C1=O (stereo not given),9%,i,1.1,1.1,28*,0
COC(=O)c1c(-c2ccccc2)csc1NC(=O)c1ccco1,5%,.,1,4.9*,10,0
CCOC(=O)c1c(C)[nH]c(C)c1C(=O)Cn1nnc(-c2ccccc2C)n1,0%,i,1,1.1,0,0
CCn1cc(C(=O)NCc2ccccn2)c(=O)c2cc(F)c(N3CCN(C)CC3)cc21,5%,i,1.1,1.9,1,3

# From PubChem BioAssay
